High-throughput results from PubChem BioAssay.
Rows were chosen to be rich in hits. Some 4.2% of all compounds tested hit in one or more screens of this group.
AHR act: activators of human aryl hydrocarbon receptor; AHR-responsive luciferase reporter cells, luminescence; 2.5% of 320,000 active; AID 2796; activation, % at 5 µM; in the data active means activation above about 47%
Target sequence (P35869 whole entry, looked up): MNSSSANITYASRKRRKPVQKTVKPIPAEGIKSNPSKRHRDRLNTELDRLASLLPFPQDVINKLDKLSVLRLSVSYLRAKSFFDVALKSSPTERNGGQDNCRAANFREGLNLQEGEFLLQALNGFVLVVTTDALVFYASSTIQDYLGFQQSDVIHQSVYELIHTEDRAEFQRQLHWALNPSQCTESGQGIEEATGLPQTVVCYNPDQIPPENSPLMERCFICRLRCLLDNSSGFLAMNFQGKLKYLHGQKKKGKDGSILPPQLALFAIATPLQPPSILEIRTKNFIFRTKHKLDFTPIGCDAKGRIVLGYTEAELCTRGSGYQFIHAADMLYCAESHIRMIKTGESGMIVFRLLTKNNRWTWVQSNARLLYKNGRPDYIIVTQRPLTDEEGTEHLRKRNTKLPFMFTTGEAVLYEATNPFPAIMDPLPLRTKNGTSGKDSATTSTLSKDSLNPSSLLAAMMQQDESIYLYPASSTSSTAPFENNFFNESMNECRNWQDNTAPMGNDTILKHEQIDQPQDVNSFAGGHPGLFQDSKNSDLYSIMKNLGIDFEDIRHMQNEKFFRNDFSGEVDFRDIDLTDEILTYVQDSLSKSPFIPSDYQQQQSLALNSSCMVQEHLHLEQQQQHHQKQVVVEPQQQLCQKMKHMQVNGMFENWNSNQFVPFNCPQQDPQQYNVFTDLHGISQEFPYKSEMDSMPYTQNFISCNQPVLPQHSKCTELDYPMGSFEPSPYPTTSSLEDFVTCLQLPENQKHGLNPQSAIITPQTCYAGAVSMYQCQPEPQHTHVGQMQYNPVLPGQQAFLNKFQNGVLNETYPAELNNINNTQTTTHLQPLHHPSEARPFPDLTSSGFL
GAA850 FXN act: frataxin GAA850 promoter activation; HEK293 lucGAA850 FXN promoter luciferase reporter, 24 h; percent of 10 µM SAHA response; activation, % at 6 µM; 0.56% of 360,000 active; AID 540364;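 active means activation above the average of all compounds screened plus 3 SD, cutoff fixed separately per campaign, cut at about 7.5% in these data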
Wnt bcat act: Wnt/beta-catenin pathway activation; 1.2% of 300,000 active; activation, % at 9.35 µM; AID 743398; Wnt/beta-catenin reporter cell assay, activator, plate reader; in the data active means activation above about 30%, passing the limit was not always enough; inconclusive means no clear call, values can overlap the other calls
esBAF inh: blocks esBAF chromatin remodeling in mouse ES cells | Bmi1-luciferase knock-in reporter, 24 h; 100% = twice the neutral-well signal | reporter increase, % at 12.5 µM | 2% of 350,000 active | AID 602393; in the data active means activation above about 40%; inconclusive means no clear call, values can overlap the other calls;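 further: a rise in the Bmi1 reporter signal indicates esBAF inhibition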
MITF TRPM1 HTS: activators of MITF-driven TRPM1 promoter activity in SK-MEL-5 cells | SK-MEL-5 TRPM1-promoter luciferase, 24 h; % of positive control, neutral wells = 0 | activation, % at 12.5 µM | 0.75% of 300,000 active;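 active means mean activation of at least 80% with every replicate also reaching 80%; inconclusive means mean reaches 80% but some replicate falls short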
Large screens that a line does not name were inactive.

O=C(Nc1ccc(C(F)(F)F)cc1)c1ccc2ncsc2c1	esBAF inh 58 (no result: MITF TRPM1 HTS)
O=C(NNC(=S)Nc1ccccc1Cl)c1ccccc1Br	esBAF inh 66 (no result: AHR act)
CC(=O)Nc1cc(-c2ccc(N3CCN(C)CC3)cc2)cn2c(-c3ccc(S(C)(=O)=O)cc3)cnc12	none (no result: AHR act, MITF TRPM1 HTS)
COc1cccc(C(=O)Nc2ccc(NC(=O)c3ccco3)nc2)c1	esBAF inh 58.9, MITF TRPM1 HTS 93.0 (no result: Wnt bcat act)
O=C(Nc1ccccc1)Nc1cccc2nsnc12	Wnt bcat act 40 (no result: esBAF inh)
COCCCn1c(SCC(=O)Nc2ccc(C(C)=O)cc2)nc2ccccc2c1=O	esBAF inh 66 (no result: Wnt bcat act, MITF TRPM1 HTS)
O=C(NOCc1ccccc1)c1ccc([N+](=O)[O-])cc1	Wnt bcat act 37.9
C[C@@H]1CN([C@@H](C)CO)C(=O)c2cccc(NS(=O)(=O)c3cn(C)cn3)c2O[C@H]1CN(C)Cc1ccccc1	none (no result: AHR act, GAA850 FXN act, Wnt bcat act, MITF TRPM1 HTS)
CC(=O)c1c(C)[nH]c(C(=O)N2CCN(C(=O)c3ccco3)CC2)c1C	none
C[C@H]1CN([C@@H](C)CO)C(=O)c2cccc(NC(=O)c3nc4ccccc4s3)c2O[C@H]1CN(C)S(C)(=O)=O	none (no result: AHR act, GAA850 FXN act, Wnt bcat act, MITF TRPM1 HTS)
COc1ccc(-c2nnc(NC(=O)C(C)C)s2)c(OC)c1	Wnt bcat act 34, esBAF inh 42
C/C=C/c1ccc2c(c1)O[C@@H](CN(C)C(=O)c1ccccc1F)[C@@H](C)CN([C@H](C)CO)S2(=O)=O	none (no result: AHR act, GAA850 FXN act, Wnt bcat act, MITF TRPM1 HTS)
CCOC(=O)[C@H]1[C@H]2COc3ccc(Br)cc3[C@@H]2N2C(=O)c3ccc(C)cc3NC(=O)[C@@]12C	none
CSc1ccc(/C=N/n2c(C)nnc2C)cc1	none
COc1ccc(NC(=O)N[C@H]2CC[C@@H](CCn3cc(-c4ccc(F)cc4)nn3)O[C@H]2CO)cc1	none (no result: AHR act, GAA850 FXN act, Wnt bcat act, MITF TRPM1 HTS)
O=[N+]([O-])c1ccc(N/N=C/c2cccc(O)c2O)c(S(=O)(=O)N2CCOCC2)c1	none
CO[C@@H]1CN(C)C(=O)c2cc(NC(=O)C3CC3)ccc2OC[C@H](C)N(C(C)=O)C[C@@H]1C	none (no result: AHR act, GAA850 FXN act, Wnt bcat act, MITF TRPM1 HTS)
CCOC(=O)c1ccc(N=C2NC(=O)CS2)cc1	none (no result: Wnt bcat act)
O=C(CSc1nnnn1C1CCCCC1)Nc1cccc(NC(=O)c2ccco2)c1	Wnt bcat act 60
Cc1ccc(C(=O)Nc2cc(Cl)ccc2OC(=O)c2ccc(C)cc2)cc1	AHR act 53 (no result: GAA850 FXN act, Wnt bcat act, esBAF inh, MITF TRPM1 HTS)
CCn1c(SCC(=O)N2CCN(c3ccccc3)CC2)nc2c([nH]c3ccccc32)c1=O	AHR act 54
Cc1ccc(-c2nc3ccccc3[nH]2)cc1NC(=O)c1ccco1	none
O=C(C[C@H]1C=C[C@@H](NC(=O)c2ccncc2)[C@H](CO)O1)Nc1ccc(-c2ccccc2)cc1	none (no result: AHR act, GAA850 FXN act, Wnt bcat act, MITF TRPM1 HTS)
COc1ccc(C)cc1Nc1n[n+](-c2ccccc2)c(-c2cc([N+](=O)[O-])cc(OC)c2O)s1	none (no result: Wnt bcat act)
CCn1cnc2sc(C(=O)Nc3ccccc3OC)c(C)c2c1=O	AHR act 68
O=C(NNc1nc2ccccc2s1)Nc1ccccc1	AHR act 58.6 (no result: esBAF inh)
COc1ccc(NC(=O)c2cccc(OS(=O)(=O)N(C)C)c2)cc1	Wnt bcat act 55
O=c1c2ccccc2nc(COc2ccccc2)n1/N=C/c1cn[nH]c1-c1ccccc1	none
CC(=O)N[C@H]1C=C[C@@H](CC(=O)NCC2CCCCC2)O[C@@H]1CO	none (no result: AHR act, GAA850 FXN act, Wnt bcat act, MITF TRPM1 HTS)
CCOc1ccc(C(=O)Nc2ccc(Cl)cn2)cc1Cl	Wnt bcat act inconclusive, esBAF inh 132, MITF TRPM1 HTS 103
CN(Cc1cc2ccccc2[nH]c1=O)C(=O)COc1ccccc1	Wnt bcat act 50 (no result: esBAF inh)
CC(C)(C)OC(=O)NNC(=O)c1cccs1	none (no result: esBAF inh)
Clc1ccc(C2=Nn3c(Cn4nnc5ccccc54)nnc3SC2)cc1	none (no result: MITF TRPM1 HTS)
CCOc1cc2[nH]c(=S)n(Cc3ccc(C)o3)c(=O)c2cc1OCC	AHR act 65
COc1ccc(C(=O)Nc2nc(N)n(-c3ccccc3)n2)cc1OC	none
Nc1nc(-c2ccc(Cl)cc2)cs1	none (no result: AHR act, GAA850 FXN act, esBAF inh, MITF TRPM1 HTS)
C/C=C/c1ccc2c(c1)O[C@H](CNC)[C@@H](C)CN([C@H](C)CO)S2(=O)=O	none (no result: AHR act, GAA850 FXN act, Wnt bcat act, MITF TRPM1 HTS)
O=C(CCN1CCCCC1)NCC[C@H]1CC[C@H](NC(=O)C2CCCC2)[C@@H](CO)O1	none (no result: AHR act, GAA850 FXN act, Wnt bcat act, MITF TRPM1 HTS)
C[C@H]1CN([C@@H](C)CO)C(=O)c2cc(NC(=O)C3CC3)ccc2O[C@H]1CN(C)C(=O)Nc1ccc2c(c1)OCO2	none (no result: AHR act, GAA850 FXN act, Wnt bcat act, MITF TRPM1 HTS)
C=CCS/C(N)=N\N=C\c1c(O)ccc2ccccc12	AHR act 56, Wnt bcat act 99, esBAF inh inconclusive
O=C(C1=NN[C@@H]2C(=O)N(c3cccc(F)c3)C(=O)[C@H]12)c1ccc2ccccc2n1	AHR act 99 (no result: esBAF inh)
c1ccc2c(Nc3nc(N4CCOCC4)c4ccccc4n3)cccc2c1	AHR act 71 (no result: Wnt bcat act, esBAF inh)
COCC(=O)N(C)C[C@@H]1Oc2ncc(-c3ccccc3F)cc2C(=O)N([C@@H](C)CO)C[C@@H]1C	none (no result: AHR act, GAA850 FXN act, Wnt bcat act, MITF TRPM1 HTS)
COc1ccccc1NC(=O)C/C(C)=N/NC(=O)c1ccccn1	none (no result: MITF TRPM1 HTS)
COc1ccc(-c2noc(CSc3ccccc3)n2)cc1OC	esBAF inh 52, MITF TRPM1 HTS inconclusive
Oc1c(C=C2N=c3ccccc3=N2)sc(=S)n1C1CCCC1	AHR act 59 (no result: Wnt bcat act)
O=C(O)CCCC(=O)Nc1ccc(OCc2nc3ccccc3s2)cc1	Wnt bcat act 50.8
O=C(NCCc1ccccc1)c1cccc(NC(=O)C2CC2)c1	esBAF inh 52 (no result: AHR act)
O=C(CCCc1ccccc1)Nc1ccccc1C(F)(F)F	esBAF inh 72 (no result: MITF TRPM1 HTS)
